# In paper PMC5540273 (PLoS ONE, 2017):
# Values joined by “and” are separate entries in the source; they are usually repeats but may differ in a detail not shown here. Identical values can stand only once. Like-named read-outs stand apart in the source and are kept apart here.
# Legend:
# MAP4K3 = conditions: concentration: 1 μM, replicates: in singlicate, n = 1
# MAP4K4 = conditions: concentration: 1 μM, replicates: in singlicate, n = 1
# MAP4K5 = conditions: concentration: 1 μM, replicates: in singlicate, n = 1
# MAPKAPK2 = conditions: concentration: 1 μM, replicates: in singlicate, n = 1
# MAPKAPK5 = conditions: concentration: 1 μM, replicates: in singlicate; n = 1
# MARK1 = conditions: concentration: 1 μM, replicates: in singlicate, n = 1
# MARK2 = conditions: concentration: 1 μM, replicates: in singlicate, n = 1
# MARK3 = conditions: concentration: 1 μM, replicates: in singlicate, n = 1
# MARK4 = conditions: concentration: 1 μM, replicates: in singlicate, n = 1
# MAST1 = conditions: concentration: 1 μM, replicates: in singlicate, n = 1
# 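Also: KINOMEscan kinase panel screen.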
SMILES,%Inh (MAP4K3),%Inh (MAP4K4),%Inh (MAP4K5),%Inh (MAPKAPK2),%Inh (MAPKAPK5),%Inh (MARK1),%Inh (MARK2),%Inh (MARK3),%Inh (MARK4),%Inh (MAST1),%Inh (MAP4K3; 1 µM),%Inh (MAP4K4; 1 µM),%Inh (MAP4K5; 1 µM),%Inh (MARK1; 1 µM),%Inh (MARK2; 1 µM),%Inh (MARK3; 1 µM),%Inh (MARK4; 1 µM),%Inh (MAPKAPK2; 1 µM),%Inh (MAST1; 1 µM)
CCn1cnc2c(N)ncnc21 [GW345098],1%,0%,0%,0%,10%,0%,12%,4%,0%,5%,–,–,–,–,–,–,–,–,–
CSc1ccc(-c2cc3ncnc(SCC(=O)O)c3s2)cc1,0%,0%,0%,1%,0%,0%,18%,6%,0%,15%,–,–,–,–,–,–,–,–,–
CN1c2ccc(CNc3ccc(F)cc3)cc2-c2c(cnn2C)S1(=O)=O,8%,0%,0%,0%,0%,3%,0%,0%,11%,0%,–,–,–,–,–,–,–,–,–
Cc1nnc(-c2ccc3occ(-c4ccc(C(C)O)cc4)c3c2)o1 (stereo not drawn),7%,12%,15%,21%,19%,7%,16%,0%,8%,0%,–,–,–,–,–,–,–,–,–
Cc1ccc(NC(=O)c2ccnc(N3CCN(C)CC3)c2)cc1-c1ccc(C(=O)NCC2CC2)cc1 [GW775604],9%,0%,0%,0%,0%,12%,0%,10%,41%,0%,–,–,–,–,–,–,–,–,–
O=C(NCCCN1CCOCC1)c1cccc(Nc2nccc(Nc3ccc(Oc4ccccc4)cc3)n2)c1 [GW663929],0%,6%,0%,0%,0%,0%,19%,8%,0%,0%,–,–,–,–,–,–,–,–,–
COc1cc2ncn(-c3cc(OCc4sccc4Cl)c(C(N)=O)s3)c2cc1OC [GSK448459],50%,0%,99.1%,0%,0%,0%,0%,0%,0%,0%,–,–,–,–,–,–,–,–,–
NS(=O)(=O)c1cccc(-c2ccc3ncc(N4CCOCC4)nc3c2)c1 [GSK1535721],0%,0%,0%,7%,0%,0%,11%,0%,0%,0%,–,–,–,–,–,–,–,–,–
N#Cc1c(N2CCOCC2)sc(-c2ccn[nH]2)c1-c1ccc(Cl)cc1,0%,0%,0%,0%,2%,1%,0%,27%,0%,53%,–,–,–,–,–,–,–,–,–
O=C(NCCNc1ccnc(Nc2ccc(F)cc2)n1)c1cc2ccccc2s1 [GSK1379874],0%,0%,3%,0%,0%,0%,0%,0%,0%,0%,–,–,–,–,–,–,–,–,–
CC(=O)Nc1ccc(COc2ccc(Nc3ccnc4cc(-c5ccccn5)ccc34)cc2)cc1.Cl [GW440148],0%,0%,0%,0%,2%,0%,0%,8%,0%,16%,–,–,–,–,–,–,–,–,–
[2H]C([2H])(c1cccc(C(F)(F)F)c1C)n1ccn2c(=O)nc(N3CCOCC3)cc12 [GSK2336394],0%,6%,0%,22%,0%,0%,0%,0%,2%,0%,–,–,–,–,–,–,–,–,–
O=C(Nc1n[nH]c2cc(-c3cccc(F)c3)ccc12)C1CC1 [SB-735464],0%,42%,6%,0%,21%,9%,25%,0%,5%,34%,–,–,–,–,–,–,–,–,–
COc1ccc(Nc2ncc(C#N)c(Nc3ccccc3C(N)=O)n2)cc1N1CCN(C)CC1.Cl [GSK1558669],99.8%,96.8%,99.3%,0%,0%,99.3%,99.9%,89%,98.7%,91.8%,–,–,–,–,–,–,–,–,–
c1ccc(-c2cc(-c3c[nH]nc3-c3ccccn3)ccn2)cc1 [GW576604],0%,22%,0%,6%,0%,0%,0%,0%,0%,13%,–,–,–,–,–,–,–,–,–
O=C(NOCC1CC1)c1ccc(F)c(F)c1Nc1ccc(I)cc1Cl,0%,0%,0%,0%,0%,0%,6%,0%,0%,0%,–,–,–,–,–,–,–,–,–
COc1ccc(S(=O)(=O)NC2CCN(c3cc(C)nc(Nc4cccc(C#N)c4)n3)CC2)cc1.O=C(O)C(F)(F)F [GSK1653539],0%,0%,0%,0%,0%,0%,12%,0%,0%,0%,–,–,–,–,–,–,–,–,–

SMILES,%Inh (MAP4K3),%Inh (MAP4K4),%Inh (MAP4K5),%Inh (MAPKAPK2),%Inh (MAPKAPK5),%Inh (MARK1),%Inh (MARK2),%Inh (MARK3),%Inh (MARK4),%Inh (MAST1),%Inh (MAP4K3; 1 µM),%Inh (MAP4K4; 1 µM),%Inh (MAP4K5; 1 µM),%Inh (MARK1; 1 µM),%Inh (MARK2; 1 µM),%Inh (MARK3; 1 µM),%Inh (MARK4; 1 µM),%Inh (MAPKAPK2; 1 µM),%Inh (MAST1; 1 µM)
COCCNC(=O)c1ccc(-c2cc(C(=O)NC3CC3)cc(F)c2C)cc1 [GW868318],14%,3%,6%,8%,5%,27%,0%,25%,9%,68%,–,–,–,–,–,–,–,–,–
O=C(c1ccc(-c2cc(-c3c[nH]nc3-c3ccccn3)ccn2)cc1)N1CCOCC1 [GW812171],0%,0%,0%,0%,0%,5%,21%,17%,11%,18%,–,–,–,–,–,–,–,–,–
CNc1ncnc2[nH]ncc12 [SKF-18355],0%,0%,0%,0%,0%,23%,14%,35%,59%,70%,–,–,–,–,–,–,–,–,–
CN1c2ccc(NCc3ccc(F)cc3)cc2-c2c(cnn2C)S1(=O)=O,1%,0%,12%,0%,0%,0%,0%,0%,13%,11%,–,–,–,–,–,–,–,–,–
Nc1nc(-c2ccc3c(N)n[nH]c3c2)cc(N2CCCC2)n1 [GSK2227430],0%,0%,0%,0%,0%,0%,0%,0%,6%,0%,–,–,–,–,–,–,–,–,–
COc1ccc(Nc2nccc(N3CCC(NC(=O)Nc4cccc(C(C)=O)c4)C3)n2)cc1 (stereo not drawn) [GSK1379731],0%,8%,0%,0%,0%,0%,0%,0%,10%,0%,–,–,–,–,–,–,–,–,–
c1ccc(-c2n[nH]cc2-c2ccnc3ccccc23)nc1 [GW271431],16%,23%,3%,9%,0%,0%,0%,0%,6%,0%,–,–,–,–,–,–,–,–,–
O=c1cc(N2CCOCC2)nc2n(Cc3cccc(F)c3)ccn12 [GSK2297430],11%,9%,4%,12%,0%,0%,0%,0%,10%,0%,–,–,–,–,–,–,–,–,–
Cc1ccc(C(=O)NCC(N)=O)cc1-n1c(C)cc(OCc2ccc(F)cc2F)c(Br)c1=O,12%,4%,0%,17%,0%,24%,11%,10%,16%,0%,–,–,–,–,–,–,–,–,–
Fc1ccc(-c2ncn(CCCN3CCOCC3)c2-c2ccccn2)cc1 [SB-211742],0%,2%,0%,0%,0%,0%,0%,30%,24%,18%,–,–,–,–,–,–,–,–,–
NCCNS(=O)(=O)c1ccc(-c2ccnc3[nH]ccc23)cc1 [GSK977617],–,–,–,0%,0%,–,–,–,–,0%,20% and 0%,43% and 25%,8% and 0%,18% and 0%,53% and 40%,25% and 4%,36% and 12%,–,–
O=C1Cc2cc(Nc3nc(NCc4cccc(S(=O)(=O)C(F)(F)F)c4)ncc3C(F)(F)F)ccc2N1,13%,0%,0%,4%,30%,5%,0%,19%,6%,0%,–,–,–,–,–,–,–,–,–
Cl.Nc1ncnc2occ(-c3ccc(NC(=O)Nc4cc(C(F)(F)F)ccc4F)cc3)c12 [SB-707548],77%,92.9%,99.7%,15%,0%,0%,32%,26%,0%,0%,–,–,–,–,–,–,–,–,–
NCC(NC(=O)c1cc(-c2cn[nH]c2)c(-c2ccnc3[nH]ccc23)s1)c1ccccc1.O=C(O)C(F)(F)F.O=C(O)C(F)(F)F (stereo not drawn) [GSK1325775],6%,31%,25%,0%,0%,0%,25%,0%,0%,0%,–,–,–,–,–,–,–,–,–
Cc1cn2c(=O)cc(N3CCOCC3)nc2n1Cc1cccc(Cl)c1Cl [GSK2334006],5%,16%,19%,28%,0%,0%,0%,2%,0%,0%,–,–,–,–,–,–,–,–,–
CC(C)(CN)c1nc(-c2ccc(Cl)c(O)c2)c(-c2ccncc2)[nH]1.O=C(O)C(F)(F)F [SB-477794],0%,–,–,–,0%,–,–,–,–,–,–,81% and 83%,17% and 26%,0% and 4%,0% and 22%,0% and 6%,0% and 13%,13% and 0%,0% and 45%
